# esBAF inh – Bmi1 luciferase reporter increase in mESCs, primary screen, esBAF inhibitor project, mouse ES cells, Bmi1 luciferase knock-in, single point | 24 h; 100% = twice the neutral-well signal | reporter increase, % at 12.5 µM | 350,000 compounds, 2% hits; in the data active = activation above about 40%; inconclusive = no clear call, values can overlap the other calls;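 note: 0% = median of the plate's neutral control wells and 100% = double that signal; a rise in the Bmi1 reporter signal indicates esBAF inhibition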
# MITF act – activators of MITF-driven TRPM1 promoter reporter, primary screen, cell-based, SK-MEL-5, luciferase, single point; 300,000 compounds, 0.75% hits; AID 588334, 2011; SK-MEL-5 TRPM1-promoter luciferase, 24 h; % of positive control, neutral wells = 0; activation, % at 12.5 µM;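 active = mean activation of at least 80% with every replicate also reaching 80%; inconclusive = mean reaches 80% but some replicate falls short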;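 note: 0% = neutral control wells and 100% = parthenolide positive control wells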
# Wnt bcat act – Wnt/beta-catenin pathway activators, primary screen, cell-based, plate reader, single point. Wnt/beta-catenin reporter cell assay, activator. activation, % at 9.35 µM. 300,000 compounds, 1.2% hits; in the data active = activation above about 30%, passing the limit was not always enough; inconclusive = no clear call, values can overlap the other calls;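 note: 0% = neutral control wells and 100% = positive control wells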
# rRNA inh HTS – reduced GFP signal of wild-type E. coli, primary screen, bacterial rRNA inhibitor project, GFP/RFP fluorescence, OD600, single point; E. coli WT GFP vs humanized-ribosome RFP mutants, 24 h; active compounds read low; DMSO median 0, no signal -100; 350,000 compounds, 1.6% hits; GFP signal change (wild-type ribosome), % (concentration not given with the values); AID 720706, 2013;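 active = significant combined selectivity score with lowered wild-type GFP, culture density cut under 30%, mutant RFP and density less affected; inactive = any of these conditions unmet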
# AF4-AF9 inh – inhibitors of AF4 peptide binding to AF9, primary screen, biochemical, AlphaScreen, biotin-AF4 peptide, FLAG-AF9, single point | Protein AF-9 (Homo sapiens), P42568 | inhibition, % at 10 µM | 350,000 compounds, 0.47% hits;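 active = every replicate reaching a set inhibition limit, whatever the replicate mean, cut at about 25% in these data; inconclusive = mean inhibition reaches that limit but some replicates miss it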;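 note: 0% = plate neutral control median and 100% = total signal loss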
# Target sequence (P42568 whole entry, looked up): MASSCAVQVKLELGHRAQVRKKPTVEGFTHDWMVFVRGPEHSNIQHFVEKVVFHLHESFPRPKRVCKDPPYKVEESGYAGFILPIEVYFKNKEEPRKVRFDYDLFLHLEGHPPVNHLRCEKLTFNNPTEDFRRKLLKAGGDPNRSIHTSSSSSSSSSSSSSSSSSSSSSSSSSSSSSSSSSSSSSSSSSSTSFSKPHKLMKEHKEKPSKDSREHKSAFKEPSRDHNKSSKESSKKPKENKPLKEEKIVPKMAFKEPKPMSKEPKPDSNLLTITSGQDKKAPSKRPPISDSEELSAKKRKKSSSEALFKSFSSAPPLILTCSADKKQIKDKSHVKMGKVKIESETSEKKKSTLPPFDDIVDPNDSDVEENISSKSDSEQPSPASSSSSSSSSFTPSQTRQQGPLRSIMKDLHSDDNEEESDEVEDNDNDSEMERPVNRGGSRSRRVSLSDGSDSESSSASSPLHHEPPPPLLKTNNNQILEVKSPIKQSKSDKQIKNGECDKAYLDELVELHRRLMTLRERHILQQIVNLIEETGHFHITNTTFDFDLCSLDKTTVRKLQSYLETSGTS
# Starred values were filed as active, the others as inactive; ? = inconclusive; / = not tested or not shown; ! = not active in a repeat. Shown are actives, neighbours in structure and some others; about 3.7% of the full set was active somewhere.
SMILES,esBAF inh,MITF act,Wnt bcat act,rRNA inh HTS,AF4-AF9 inh
CSc1cccc(NC(=O)c2[nH]c(C)c(C(C)=O)c2C)c1,65*,133*,19,-15,1
O=C(c1cc[n+]([O-])cc1)N1CCc2c([nH]c3ccccc23)C1c1ccccc1Cl (configuration not stated),/,8,/,-30*,4
CCOC(=O)c1c(C)n(C)c2c(C)cc(O)c(OC(C)=O)c12,0,14,?,/,/
Cc1ccc(OCc2cc(C(=O)NCc3cnn(-c4cccc(F)c4)c3)no2)cn1,6,-22,1,-8,-7
Cc1ccc(S(=O)(=O)Nc2ccc(O)c3cccnc23)cc1,4,-22,3,17,4
C[C@@H]1CN([C@@H](C)CO)C(=O)c2cc(-c3ccccc3)cnc2O[C@H]1CN(C)C(=O)c1cccnc1,3,/,/,1,-1
S=C(Nc1ccccc1)c1ccccn1,80*,15,/,/,/
N#Cc1ccc(COc2cccc3cccnc23)cc1,11,14,3,-1,0
O=C(CSc1nnnn1C1CCCC1)Nc1cccc(NC(=O)c2ccco2)c1,10,4,/,/,/
O=C(Nc1ccc(N2CCN(C(=O)c3cccs3)CC2)cc1)c1ccccc1F,-1,4,-3,9,1
COc1cccc(-c2ccc3nccn3c2)c1,49*,/,-3,9,-2
Cc1cccc(/C=C/c2ccccc2)n1,51*,/,46*,6,-3
O=C(NCCc1nc(-c2ccc(F)cc2)no1)c1ccc(F)cc1,1,-1,1,-3,0
CC(=O)NN1C(=O)c2ccc3c4c(ccc(c24)C1=O)C(=O)N(NC(C)=O)C3=O,-4,-42,-2,-22*,-1
CN(CCCC(=O)O)c1ccc(N=Nc2ccc([N+](=O)[O-])cc2)cc1,/,12,29,-31*,38*
COC(=O)[C@H]1C[C@@]2(O)CN(S(=O)(=O)c3ccc(C)cc3)C[C@@]2(OC(=O)NCC2CCCCC2)C[C@H]1C(=O)OC,52*,/,-1,-8,1
Nc1nc2ccc(OC(F)(F)F)cc2s1,43*,41,11,/,-1
COc1cccc(-c2cnc3c(NC(C)=O)cc(-c4ccncc4)cn23)c1,-1,/,0,2,2
CC(=O)NC(Cc1ccccc1)C(=O)Oc1ccc2ccccc2c1 (configuration not stated),-5,-6,-5,-6,1
CN(C)c1ccc(C=Cc2ccnc3c(O)cccc23)cc1,-28,/,-14,0,11
CCOc1ccccc1N(C(=O)c1ccccc1Cl)C1=NC(C)(C)CS1,-5,-4,8,-23*,2
C[C@@H]1CN([C@H](C)CO)C(=O)c2cc(NC(=O)Nc3ccc(C(F)(F)F)cc3)ccc2O[C@H]1CN(C)S(=O)(=O)c1ccccc1,-24,-9,-12,-1,0
CCN(C[C@H]1N[C@@](CC)(C(=O)OC)[C@H]2C(=O)N(C)C(=O)[C@@H]12)C(=O)Nc1ccc(C(F)(F)F)cc1,-9,6,8,-24*,-10
COC(=O)c1c(-c2ccc(OC)cc2)sc2cc3c(cc12)OCO3,49*,92*,33*,-6,-4
COc1cc(NC(=S)Nc2cccc(C)n2)cc(OC)c1OC,/,2,-5,-13,-2
SMILES,esBAF inh,MITF act,Wnt bcat act,rRNA inh HTS,AF4-AF9 inh
c1cncc(C2Nc3ccccc3-c3nc4ccccc4n32)c1 (configuration not stated),59*,14,7,22,-19
S=c1[nH]nc(-c2ccc(Br)cc2)n1-c1ccc2c(c1)OCCO2,/,/,3,-14*,-8
N#C/C(=C\c1ccc(F)cc1)c1nc(-c2ccco2)cs1,79*,71,12,-1,-3
CCC(CO)n1c(=S)[nH]c2cc(OC)c(OC)cc2c1=O (configuration not stated),-6,1,0,-22*,-4
CC1(C(=O)Nc2cnc3ccccc3c2)CCN1CCOc1ccccc1 (configuration not stated),-3,/,-3,-40,-5
Cc1nc2ccc(-c3nc4cc(N)ccc4o3)cc2[nH]1,-46,-5,33*,/,/
Cc1ccc(NC(CC(=O)c2ccccc2)C(=O)O)cc1Cl (configuration not stated),/,73,53*,-2,-1
O=C(Nc1nnc(SCc2ccccc2F)s1)C1=COCCO1,21,44,2,-9,-1
COc1cc(/C=N/n2c(C3CCCCC3)n[nH]c2=S)cc(Br)c1O,-7,-5,2,-5,-3
COc1cc(/C=N/Nc2ccc(C(=O)O)cc2)cc(OC)c1OC,56*,?,25,11,-3
Cc1ccc(C(=O)c2coc3ccc(O)c(Cl)c23)cc1,68*,/,67*,/,/
Cc1ccc2nc(N3C(=O)C(O)=C(C(=O)c4cc5ccccc5o4)C3c3cccs3)sc2c1 (configuration not stated),45*,6,/,/,/
CC1=C(C(N)=O)C(c2ccc(Cl)cc2)NC(=O)N1 (configuration not stated),4,/,/,/,/
O=C(NN1C(=O)/C(=C/c2ccc(O)c([N+](=O)[O-])c2)SC1=S)c1ccccc1Cl,/,-14,-1,-22*,0
CC(C)(C)c1ccc(N2C(=O)CSC2c2ccccc2)cc1 (configuration not stated),/,/,/,/,-1
CCOC(=O)/C(C#N)=C/c1ccc(-c2ccsc2C(=O)OC)o1,54*,/,-3,/,/
CC(=O)c1ccc(N/C=C/C(=O)c2ccc(Br)cc2)cc1,46*,/,1,5,-2
CCCC(=O)Nc1ccc2c(c1)C(=O)N(C)[C@H]1CC[C@H](CC(=O)NCCc3ccccc3)O[C@@H]1CO2,-2,/,/,0,0
Cc1cc(C(=O)CSc2nnnn2-c2ccccc2)c(C)n1-c1ccc2c(c1)OCO2,/,0,-2,-5,0
CN(C)CCCC1Sc2ccccc2Sc2ccccc21 (configuration not stated),/,/,-3,-46*,15
CSc1ccccc1C(=O)Nc1ccc2c(c1)CCC2,?,24,30*,2,2
Cc1noc(C)c1NC(=O)Nc1cccc2c1O[C@@H](CN(C)C(=O)Nc1ccc3c(c1)OCO3)[C@@H](C)CN([C@H](C)CO)C2=O,9,-1,7,-28*!,1
Cc1cc2c(nc1C)CCCN2Cc1ccc(Br)cc1,/,/,5,5,9
CCCNC(=O)CCNC(=O)[C@H](O)C(C)(C)CO,-3,1,-2,-2,-1
CO[C@H]1CN(C)C(=O)c2ccc(NC(=O)c3ccccc3)cc2OC[C@@H](C)N(CC2CC2)C[C@@H]1C,-1,/,/,-1,-1
N#C/C(=C(/O)c1ccco1)c1nc2ccccc2s1,58*,43,4,-24,1
O=C1NC[C@H](Cc2ccc(O)cc2)N(CCc2cc(C(F)(F)F)cc(C(F)(F)F)c2)C1=O,/,/,-1,/,2
O=C(Nc1nc2ccccc2s1)c1ccc([N+](=O)[O-])o1,/,-44,20,10,-3
